# Sa ugtP lethal = growth inhibition of ugtP-null S. aureus, primary screen, RN4220 ugtP deletion, OD600 | 16 h | growth inhibition, % (no concentration beside the values) | 0.54% of 330,000 active | AID 1259309, 2017; in the data active = growth inhibition above about 68%;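 also: plate controls were untreated wells for no effect and antibiotic for full effect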
# RN4220 kill = growth inhibition of S. aureus RN4220, primary screen, OD600; 16 h; inhibition, % (test concentration not listed); 0.33% of 330,000 active; in the data active = inhibition above about 85%;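 also: plate controls were untreated cells for no effect and reference antibiotic for full effect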
# PfHsp40 rescue = rescue of yeast from PfHsp40 toxicity, primary screen, S. cerevisiae, ATP luminescence; S. cerevisiae expressing PfHsp40, growth rescue; 0.68% of 340,000 active; AID 504582, 2011; growth rescue, % at 12.5 µM; in the data active = growth rescue above about 28%, passing the limit was not always enough; inconclusive = no clear call, values can overlap the other calls;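 also: yeast W303a lacking pdr1 and pdr3 grown in galactose medium; growth measured after three days at 30 °C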
# Mtb bLac sens = beta-lactam sensitization of Mtb H37Rv, H37Rv | inhibition, % at 25 µM | 0.27% of 330,000 active | M. tuberculosis H37Rv growth with meropenem, percent inhibition; call rule not given here;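 also: growth measured after seven days incubation then overnight dye step; 0% = bacteria only wells and 100% = bacteria with antibiotic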
# Mtb BioA inh = M. tuberculosis BioA enzyme inhibitors, primary screen, biochemical, plate reader, single point, HTS; 0.096% of 360,000 active; inhibition, % at 9.99 µM; purified M. tuberculosis BioA enzyme; 7,8-diaminopelargonic acid synthase BioA (Mycobacterium tuberculosis); in the data active = inhibition above about 40%; inconclusive = no clear call, values can overlap the other calls
# * = called active by the depositor; ? = inconclusive; · = no result given. Only some compounds are listed: those with a hit (about 0.9% of all), similar ones and a draw of the others.
SMILES,Sa ugtP lethal,RN4220 kill,PfHsp40 rescue,Mtb bLac sens,Mtb BioA inh
COc1ccc(OCc2n(CC(=O)OC3CC(C)CCC3C(C)C)c3ccccc3[n+]2C)cc1 (stereo not given),100*,101*,-1,97,11
O=[N+]([O-])c1c(Nc2ccccc2O)ccc2nonc12,-1,8,-1,52,3
O=C(O)C(=O)/C(=C\c1ccc(Cl)cc1)c1ccc2ccccc2n1,-5,4,-1,-6,0
CCn1cc(C(=O)NCc2ccc3c(c2)OCO3)c(=O)c2cc(F)c(N3CCN(C)CC3)cc21,7,-1,-1,0,·
CCCCCCCCCCCCCCCC[n+]1ccccc1,100*,100*,1,·,24
CCOC(=O)C1C2COc3ccccc3C2N2C(=O)N(c3ccc(F)cc3)C(=O)[C@]12C (stereo not given in full),3,6,·,·,·
O=C(CSc1nc2ccccc2c(=O)n1-c1ccc(F)cc1)Nc1ccc(C(=O)O)cc1,5,5,1,-3,0
COC(=O)C1=NN(c2ccccc2)C2(SC(=Cc3ccccc3)C(=O)N2c2ccccc2)S1 (stereo not given),2,2,·,·,·
COc1ccc(-n2c(O)c(C=NNS(=O)(=O)c3cc(C)ccc3C)c3ccccc3c2=O)cc1OC,-1,7,·,·,·
C#CCOCCOCCOCCNc1nc(N2CCN(C(=O)C(CC(N)=O)n3cc(C(N)C(C)C)nn3)CC2)nc(N2CCN(C(=O)C(CCCN=C(N)N)n3cc(C(N)C(C)CC)nn3)CC2)n1 (stereo not given),-3,4,·,·,·
CCOc1ccc(C=NNc2ccc(S(=O)(=O)Nc3ccccc3C(=O)O)cc2[N+](=O)[O-])cc1,91*,-6,0,4,-3
CC(C)(C)N/N=C1\CC(c2ccccc2)Oc2ccccc21 (stereo not given),·,·,2,5,·
CC(=O)Oc1c(C)cc(Cl)cc1C(=O)Nc1ccc([N+](=O)[O-])cc1Cl,96*,98*,5,100,·
Cc1c(C(=O)N(Cc2ccco2)Cc2cccs2)oc2ccccc12,17,10,-1,-1,1
Cc1onc(-c2ccccc2)c1C(=O)NC(=S)NNC(=O)c1ccco1,8,28,50*,48,0
Fc1ccc(NC(=S)Nc2ccc(F)c(Cl)c2)cc1Cl,97*,108*,-2,92,1
COc1ccc(C(=O)NC(=S)Nc2ccccc2N2CCCCC2)cc1[N+](=O)[O-],94*,0,2,0,·
NCCCCC(C(=O)N1CCNCC1)n1cc(C(N)CO)nn1 (stereo not given),-1,2,·,·,·
COc1ccc(C2c3c(-c4ccccc4)n[nH]c3C(=O)N2c2ccc(C(=O)O)cc2)cc1 (stereo not given),4,3,2,-8,·
COC(=O)c1sc(-c2ccc(C(C)(C)C)cc2)cc1NC(=O)COCC(=O)O,0,9,33*,88,8
O=C1OC(CN(Cc2ccccc2)Cc2ccccc2)CN1N=Cc1ccc([N+](=O)[O-])o1 (stereo not given),100*,80,-2,·,1
O=C(O)c1ccc(NC(=O)c2cn(-c3ccccc3)nc2-c2ccc(Br)cc2)cc1,33,3,69*,9,·
Cc1ccc(CSc2nc3ccsc3c(=O)n2Cc2ccccn2)cc1,87*,-10,-1,0,1
CC=CC=CC(=O)Nc1nccs1,1,6,·,·,·
CC(=O)Nc1ccc(Oc2nc(-c3ccccn3)nc3ccccc23)cc1,1,8,-1,72,·
SMILES,Sa ugtP lethal,RN4220 kill,PfHsp40 rescue,Mtb bLac sens,Mtb BioA inh
COc1ccc(NC(=O)CN2CCN(CC(=O)Nc3ccc(F)cc3F)CC2)cc1,8,6,44*,·,-1
COc1ccc(C2CC(=O)C=C(c3cccc4c3sc3ccccc34)C2)cc1OC (stereo not given),13,1,·,·,·
COC(=O)C1=C(c2ccc(F)cc2OCc2ccccc2)CC2CCC1N2C(=O)N1CCC(O)(c2ccc(Cl)cc2)CC1 (stereo not given),-30,-7,·,·,·
O=C(N/N=C/c1c(O)n(Cc2ccc(F)cc2)c(=O)[nH]c1=O)c1ccccc1O,4,-1,55*,4,-1
CCCc1cc(C(N)=O)c(NC(=O)c2cc(C)on2)s1,-6,6,178*,-1,1
CC(=O)n1cc(N(C(=O)CCl)c2ccc(Cl)cc2)c2ccccc21,95*,58,·,99,14
O=[N+]([O-])c1ccc(Oc2ccc(S(=O)(=O)Nc3ccccc3)cc2)cc1,44,4,388*,5,·
CCNc1nc(NCC)nc(N(n2cnnc2)S(=O)(=O)c2ccc(C)cc2)n1,99*,97*,0,0,·
CC(C)c1oc(=O)cc2c1C(O)C1OC(=O)[C@@]3(C)CCC(O)[C@@]2(C)C13 (stereo not given in full),8,8,·,·,·
CC1CC(C)CN(C(=O)C2CCC(CNc3c(N4CCCCC4)c(=O)c3=O)CC2)C1 (stereo not given),1,2,53*,100,·
COc1cccc(C2=CC(=O)CC(c3ccc(F)cc3)C2)c1 (stereo not given),-11,3,·,·,·
COc1ccc2nc(NN=C(C)c3ccccn3)cc(C)c2c1,·,·,784*,·,·
CCCC(=O)NC(c1ccco1)c1cc([N+](=O)[O-])c2cccnc2c1O (stereo not given),68,72,0,1,·
C/C(C=NNC(=O)Cn1cncn1)=C/c1ccc(C(C)C)cc1,6,4,·,·,·
Cc1ccc(C(=O)NNC(=S)NC(=O)COc2ccccc2)cc1,92*,88*,5,99,·
O=C1C(Cc2ccccc2)Nc2ncnc(N3CCOCC3)c2N1Cc1ccccc1 (stereo not given),1,4,-1,-1,-1

# From PubChem
